# Screening results from PubChem BioAssay.
# Most compounds without a hit are left out; they make up all but 8.7% or so of the library.
# Pf growth 48h: inhibits P. falciparum growth in the first generation, 48 h; Potency, µM (highest dose often 28.7 µM), without a hit: top-dose activity change, negative = inhibition, hits mostly inhibitors; AID 504832; actives 5.9% (n = 310,000); P. falciparum luciferase growth in erythrocytes, 48 h
#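 Firefly luciferase activity from engineered P. falciparum reports growth; inhibitors lower the luminescent signal. Cultures contained 2% hematocrit erythrocytes at 0.1% final parasitemia.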
# VACV Venus inh: vaccinia inhibition (Venus reporter); Potency, µM (doses to about 36.5 µM), for inactives: top-dose activity change, negative = inhibition, hits mostly inhibitors; Vaccinia virus Venus reporter expression, fluorescence; actives 0.46% (n = 330,000); calls by dose curve; tested in A549 cells; further: nearly all actives have a fitted effect of over 30% in size
# AMA1-RON2 inh: AMA1-RON2 (P. falciparum) interaction inhibition; AlphaScreen AMA1-biotinylated RON2 peptide binding; Potency, µM (doses to about 58.2 µM), without a hit: top-dose activity change, negative = inhibition, most hits filed as inhibitors; actives 0.2% (n = 360,000); AID 720542;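 further: 0% = vehicle wells and -100% = peptide control; nearly all actives have a fitted effect of over 45% in size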
#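 AMA1 (3D7) with his tag at 25 nM final met compounds first, then biotinylated RON2 peptide at 25 nM; detection used donor plus acceptor beads, 10 µg/mL apiece, read by AlphaScreen after 30 min at room temperature.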
# Pf growth 96h: P. falciparum growth inhibition at 96 hour, primary screen for plastid delayed-death inhibitors; P. falciparum luciferase reporter growth, 96 h; Potency, µM (top dose mostly 28.7 µM), for the others: top-dose activity change, negative = inhibition, most hits filed as inhibitors; actives 6.9% (n = 320,000)
#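 Readout is luminescence from an integrated firefly luciferase in P. falciparum. Red cells, 2% hematocrit and 0.05% parasitemia final, were cultured with compound through two parasite generations (96 hours) at 37 C, 5% CO2.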
# Vaccinia mCherry: vaccinia inhibition (mCherry reporter). Vaccinia virus mCherry reporter infection, fluorescence. Potency, µM (top dose mostly 36.5 µM), without a hit: at the highest dose activity change, negative = inhibition, actives largely listed as inhibitors. actives 0.63% (n = 310,000). AID 720579; calls by dose curve; tested in A549 cells; further: nearly all actives have a fitted effect of over 35% in size
# The depositor's hits bear a star; i = inactive; u = inconclusive; x = no result shown; ! = a repeat was not active; [ ] = remark or other dose. Unless noted, the call rests on the fitted dose curve; in most records, active means well fitted curve in the direction sought with a large enough effect; inconclusive means small, poorly fitted or top-dose-only effect, or another doubt; inactive means no such curve, though single readings can be large; an effect the other way counts as inactive or inconclusive. Unless noted, on the % scale 0 is the no-effect control and ±100 the full control effect; potency means the concentration at half of the fitted maximal effect.
SMILES,Pf growth 48h,VACV Venus inh,AMA1-RON2 inh,Pf growth 96h,Vaccinia mCherry
Cc1cc(C)c(NC(=O)C2CCN(C(=O)N3CC(C)Oc4ccc(Cl)cc43)CC2)c(C)c1 (configuration not stated),x,-4.6%,x,x,-6.3%
COc1ccc(S(=O)(=O)N2Cc3ccccc3CC2C(=O)Nc2ccc(O)cc2)cc1OC (configuration not stated),u,8.9%,31.4%,3.7µM*,i
COc1ccc(/C=N\NC(=O)c2ccccc2OC)cc1COc1ccccc1C,13.1µM*,-16.8%,35.7%,-6.6%,-18.3%
CCOC(=O)N1CCN(C(=O)CSc2nnc(-c3ccc(C(C)(C)C)cc3)o2)CC1,-1.1%,u,8.9%,-8.1%,5.62µM*
CC(CCc1ccccc1)NC(=O)CSc1ccccc1 (configuration not stated),-18.6%,-11.9%,2.9%[2.32 µM],13.1µM*,-14.8%
CCN(c1ccccc1)S(=O)(=O)c1ccc(C(=O)N2CCN(c3ccccc3)CC2)cc1,x,-23.4%,-21.7%,x,-29.0%
O=C(Cn1ncc2c([nH]c3ccccc32)c1=O)Nc1cc(F)ccc1F,x,-7.0%,x,x,-3.1%
CN(C)CCC#CC1(O)c2ccccc2-c2ccccc21,11.6%,x,-1.9%,57.7%,x
CCCCS(=O)(=O)N1C2=NC(C(=O)OC)=C(C(=O)OC)[C@@H]3N(C)c4ccc(OC)cc4[C@]23C[C@H]1C(=O)OC,10.4µM*,0.4%,u,u,-26.9%
CCOc1cccc(/C=N/NC(=S)Nc2cc(S(=O)(=O)N3CCOCC3)ccc2N2CCOCC2)c1O,u,u,36.4%,u,7.08µM*
COc1ccc(N(C(=O)c2cccc(C)c2)S(=O)(=O)c2ccc(C)cc2)cc1,x,-3.0%,x,x,i
CCOC(=O)C(=CNc1ccc(-c2ccco2)c(Cl)c1)C(=O)OCC,u,x,5.5%,u,x
CCN1C(=NCCOC)N[C@@H](CCc2ccccc2)[C@H](C(=O)OC)[C@H]1C,1.4%,-7.4%,2.5%,16.5µM*!,-12.0%
CC(C)(C)OC(=O)NCCCC[C@H](NC(=O)c1nc[nH]c1C(=O)N[C@@H](CCCCNC(=O)OC(C)(C)C)C(=O)OC(C)(C)C)C(=O)OC(C)(C)C,2.08µM*,-29.6%,139.2%,1.65µM*,i
O=C(Cc1coc2ccc3ccccc3c12)N1CCc2ccccc21,-13.4%,x,-14.7%,8.28µM*,x
COc1ccc(CC2NCCC3(O)CCCCC23)cc1 (configuration not stated),x,x,1.0%,15.7%,x
O=C(CCCOc1ccccc1)N1CCN(c2ccc(F)cc2)CC1,x,-12.5%,-1.8%,11.7µM*,x
CCOC(=O)c1oc2ccc3c(c2c1C)C(=O)CC1(CCN(C(=O)OCC)CC1)O3,2.62µM*,-6.0%,0.6%,16.0%,x
CN(C)c1ccc(-c2ccc3ncnc(NCc4ccccc4)c3c2)cc1,x,0.0%,x,x,-0.1%
O=C(c1ccccc1)C1CN(Cc2ccccc2)CCC1(O)c1ccccc1 (configuration not stated),u,-14.1%,-1.1%,0.2%,-10.5%
O=C(Nc1ccccc1)C1CC2CCCC(C1)C2=O (configuration not stated),10.3%,31.6%,5.4%,3.7µM*,4.4%
